The record followed here is PubChem BioAssay (EPA / NIEHS).

In test [1] the target is human Peroxisome Proliferator-activated Receptor alpha (PPARa), PPARA (gene 5465) (UniProt Q07869). Nature of the test: ATG_PPARa_TRANS: Attagene TRANS-FACTORIAL HepG2 Assay for human Peroxisome Proliferator-activated Receptor alpha (PPARa) (AID 2283001). In outline: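 Reporter transcripts quantified by RT-PCR plus capillary electrophoresis after 24 h treatment, fitted upward relative to DMSO. Cells: human HepG2 transiently carrying multiple GAL4-UAS reporter units driven by NR-Gal4 chimeras.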
Chain of human Peroxisome Proliferator-activated Receptor alpha (PPARa), PPARA (gene 5465) (Q07869 whole entry, looked up, the tested form may be a part): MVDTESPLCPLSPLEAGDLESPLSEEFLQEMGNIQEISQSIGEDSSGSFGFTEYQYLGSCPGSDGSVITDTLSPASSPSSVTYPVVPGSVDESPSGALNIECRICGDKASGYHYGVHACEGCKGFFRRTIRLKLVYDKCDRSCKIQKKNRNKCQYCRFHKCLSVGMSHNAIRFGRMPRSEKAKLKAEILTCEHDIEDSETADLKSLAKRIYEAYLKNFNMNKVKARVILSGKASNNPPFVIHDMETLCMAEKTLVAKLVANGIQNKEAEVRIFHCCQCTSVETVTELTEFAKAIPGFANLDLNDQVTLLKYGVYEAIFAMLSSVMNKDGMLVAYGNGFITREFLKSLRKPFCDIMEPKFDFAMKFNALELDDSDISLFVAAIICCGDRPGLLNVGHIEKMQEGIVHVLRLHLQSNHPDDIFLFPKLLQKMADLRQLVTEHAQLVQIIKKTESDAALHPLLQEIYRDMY

Test [2] concerns the target human Peroxisome Proliferator-activated Receptor delta (PPARd), PPARD (gene 5467) (UniProt Q03181). Nature of the test: ATG_PPARd_TRANS: Attagene TRANS-FACTORIAL HepG2 Assay for human Peroxisome Proliferator-activated Receptor delta (PPARd) (AID 2283002). The procedure, abridged:
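Transient HepG2 transfection (multiple GAL4-UAS RTUs, chimeric receptor-Gal4); 24 h dosing; total RNA → oligo(dT) RT → PCR → 6-FAM primer extension → HpaI cut → CE. Positive direction vs DMSO.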

Test [3] deals with human RAR-related Orphan Receptor beta (RORb), RORB (gene 6096) (UniProt Q92753). The experiment in a line: ATG_RORb_TRANS: Attagene TRANS-FACTORIAL HepG2 Assay for human RAR-related Orphan Receptor beta (RORb) (AID 2283010). The procedure, abridged: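 Transfect HepG2 with multiple GAL4-UAS reporter transcription units; dose chemicals for 24 h; isolate RNA, reverse-transcribe and PCR-amplify reporter sequences; label, digest and resolve fragments by capillary electrophoresis; fit increases relative to DMSO.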
Chain of human RAR-related Orphan Receptor beta (RORb), RORB (gene 6096) (Q92753 whole entry, looked up, the tested form may be a part): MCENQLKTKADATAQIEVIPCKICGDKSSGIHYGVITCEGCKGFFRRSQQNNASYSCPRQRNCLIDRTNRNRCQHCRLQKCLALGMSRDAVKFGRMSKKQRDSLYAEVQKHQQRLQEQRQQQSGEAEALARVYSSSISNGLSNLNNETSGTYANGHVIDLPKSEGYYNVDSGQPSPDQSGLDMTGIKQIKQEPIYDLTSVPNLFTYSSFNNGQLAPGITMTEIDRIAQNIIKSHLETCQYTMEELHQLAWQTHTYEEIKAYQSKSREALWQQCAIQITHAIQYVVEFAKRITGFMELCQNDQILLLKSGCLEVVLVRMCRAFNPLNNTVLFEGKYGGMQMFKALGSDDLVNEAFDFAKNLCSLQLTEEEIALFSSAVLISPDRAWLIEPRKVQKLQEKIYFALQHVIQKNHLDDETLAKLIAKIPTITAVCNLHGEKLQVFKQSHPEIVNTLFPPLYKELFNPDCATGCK

The target of test [4] is human RAR-related Orphan Receptor gamma (RORg), RORC (gene 6097) (UniProt P51449). The experiment in a line: ATG_RORg_TRANS: Attagene TRANS-FACTORIAL HepG2 Assay for human RAR-related Orphan Receptor gamma (RORg) (AID 2283011). In outline: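 Chimeric RORg-Gal4 transactivation in transfected HepG2; 24 h exposure; RT-PCR/capillary electrophoresis readout of reporter mRNA, DMSO baseline.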
Chain of human RAR-related Orphan Receptor gamma (RORg), RORC (gene 6097) (P51449 whole entry, looked up, the tested form may be a part): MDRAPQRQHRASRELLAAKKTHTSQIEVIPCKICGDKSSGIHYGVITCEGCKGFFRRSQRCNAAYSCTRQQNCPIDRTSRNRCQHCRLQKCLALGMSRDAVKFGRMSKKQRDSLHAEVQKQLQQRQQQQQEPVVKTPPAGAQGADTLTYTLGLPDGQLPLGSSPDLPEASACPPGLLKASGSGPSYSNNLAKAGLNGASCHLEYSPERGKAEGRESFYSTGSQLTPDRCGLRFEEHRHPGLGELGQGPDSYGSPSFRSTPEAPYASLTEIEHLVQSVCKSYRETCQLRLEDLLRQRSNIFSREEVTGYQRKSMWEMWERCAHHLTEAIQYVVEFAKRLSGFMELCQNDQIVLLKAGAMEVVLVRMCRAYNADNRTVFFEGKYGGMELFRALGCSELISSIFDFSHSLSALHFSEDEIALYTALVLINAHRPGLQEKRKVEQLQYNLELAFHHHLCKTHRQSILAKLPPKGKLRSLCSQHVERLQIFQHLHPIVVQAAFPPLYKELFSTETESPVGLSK

Test [5] concerns the target Nuclear receptor subfamily 1 group I member 2 (Homo sapiens) (UniProt O75469). Nature of the test: ATG_PXR_TRANS: Attagene TRANS-FACTORIAL HepG2 Assay for human Pregnane X Receptor (PXR) (AID 2283008). The procedure, abridged: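 Trans-factorial format: exogenous NR-Gal4 fusion activity, not endogenous factor, in transfected human HepG2 liver cells. After 24 h dosing, RNA isolated, reverse-transcribed, amplified and resolved by capillary electrophoresis; induction scored versus DMSO.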

The target in test [6] is Retinoic acid receptor RXR-alpha (Homo sapiens) (UniProt P19793). The experiment in a line: ATG_RXRa_TRANS: Attagene TRANS-FACTORIAL HepG2 Assay for human Retinoid X Receptor alpha (RXRa) (AID 2283012). The procedure, abridged:
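Measures exogenous chimeric NR-GAL4 activity in transfected HepG2 liver cells after 24 h of dosing. Induced reporter mRNA was detected by RT-PCR with capillary electrophoresis, and gain of signal was analysed against DMSO.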

Test [7] has as its target human Retinoid X Receptor beta (RXRb), RXRB (gene 6257) (UniProt P28702). Nature of the test: ATG_RXRb_TRANS: Attagene TRANS-FACTORIAL HepG2 Assay for human Retinoid X Receptor beta (RXRb) (AID 2283013). In outline: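 Chimeric receptor-Gal4 activity was assessed in transiently transfected human HepG2 cells after 24 h exposure. Transcripts from GAL4-UAS reporters were quantified by fluorescent RT-PCR and capillary electrophoresis, with DMSO as negative control and baseline.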

In test [8] the target is human Thyroid Receptor alpha (THRa1), THRA (gene 7067) (UniProt P10827). The experiment in a line: ATG_THRa1_TRANS: Attagene TRANS-FACTORIAL HepG2 Assay for human Thyroid Receptor alpha (THRa1) (AID 2283014). In outline: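 Measured here is mRNA from a GAL4-UAS reporter in transfected HepG2 cells carrying a Gal4-fused receptor, 24 h post-dose. DMSO served as negative control and baseline.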
Chain of human Thyroid Receptor alpha (THRa1), THRA (gene 7067) (P10827 whole entry, looked up, the tested form may be a part): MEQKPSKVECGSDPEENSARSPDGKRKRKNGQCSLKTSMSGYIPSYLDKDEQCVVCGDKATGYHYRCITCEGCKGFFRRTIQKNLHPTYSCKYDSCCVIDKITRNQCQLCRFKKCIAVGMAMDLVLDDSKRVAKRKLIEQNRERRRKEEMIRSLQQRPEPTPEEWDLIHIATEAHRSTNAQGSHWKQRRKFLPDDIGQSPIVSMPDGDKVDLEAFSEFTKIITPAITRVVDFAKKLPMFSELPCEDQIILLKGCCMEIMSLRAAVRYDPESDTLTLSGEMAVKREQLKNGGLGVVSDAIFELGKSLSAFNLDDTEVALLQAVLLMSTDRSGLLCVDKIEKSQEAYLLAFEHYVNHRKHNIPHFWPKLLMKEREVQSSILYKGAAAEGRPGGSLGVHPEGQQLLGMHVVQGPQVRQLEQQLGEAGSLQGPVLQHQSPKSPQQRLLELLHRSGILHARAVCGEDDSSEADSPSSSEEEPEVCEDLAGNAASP

Test [9] addresses human Retinoic Acid Receptor beta (RARb), RARB (gene 5915) (UniProt P10826). Nature of the test: ATG_RARb_TRANS: Attagene TRANS-FACTORIAL HepG2 Assay for human Retinoic Acid Receptor beta (AID 2283004). The procedure, abridged: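 Fluorescent capillary-electrophoresis detection of GAL4-UAS reporter mRNA defines the endpoint, with induction over DMSO-treated wells scored as activity. Transiently transfected human hepatoma HepG2 cells expressing exogenous NR–Gal4 proteins are exposed to test chemicals for 24 h.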

Test [10] concerns the target Retinoic acid receptor alpha (Homo sapiens) (UniProt P10276). Nature of the test: ATG_RARa_TRANS: Attagene TRANS-FACTORIAL HepG2 Assay for human Retinoic Acid Receptor alpha (RARa) (AID 2283005). In outline:
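Reporter transcripts, measured by RT-PCR with fluorescent labeling and capillary electrophoresis after 24 h dosing, reflect activity of an exogenous human RARa–GAL4 fusion in transiently transfected HepG2. Fitted for increase relative to DMSO.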

Test [11] has as its target Peroxisome proliferator-activated receptor gamma (Homo sapiens) (UniProt P37231). The experiment in a line: ATG_PPARg_TRANS: Attagene TRANS-FACTORIAL HepG2 Assay for human Peroxisome Proliferator-activated Receptor-gamma (PPARg) (AID 2283007). In outline:
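Chimeric NR-Gal4 transactivation is measured in transiently transfected HepG2 cells by reporter mRNA induction at 24 h. Detection uses RT-PCR with fluorescent labelling and capillary electrophoresis; DMSO defines baseline.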

In test [12] the target is human Retinoic Acid Receptor gamma (RARg), RARG (gene 5916) (UniProt P13631). The experiment in a line: ATG_RARg_TRANS: Attagene TRANS-FACTORIAL HepG2 Assay for human Retinoic Acid Receptor gamma (RARg) (AID 2283009). In outline: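 TRANS format measured activity of exogenous NR-GAL4 fusion (RARg) in transfected HepG2 liver cells after 24 h dosing. Induced reporter RNA was detected by RT-PCR/capillary electrophoresis fluorescence, analysed in the positive direction against DMSO.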

Read-out in test [13]: Intercellular Adhesion Molecule 1 (ICAM1), ICAM1 (gene 3383)
Nature of the test: BSK_3C_ICAM1: BioMAP Diversity Plus: 3C Assay for Intercellular Adhesion Molecule 1 (ICAM1) Biomarker Activity (AID 2283003; active = hit-call score of the fitted dose curve at least 0.9, where 1 is the maximum; inactive = score below 0.9). Conditions: primary human endothelial cells (HUVEC); actives raise or lower the signal. In outline: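 Chemicals are dosed onto primary human umbilical vein endothelium (3C system). After 24 h, ICAM-1 is measured by ELISA, and responses are fitted bidirectionally relative to DMSO.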

Test [14] in a line: BSK_3C_Proliferation: Cell Proliferation Assessment in the BioMAP Diversity Plus: 3C Assay (AID 2283006; active = hit-call score of the fitted dose curve at least 0.9, where 1 is the maximum; inactive = score below 0.9;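 as to AC50: potency may reflect either rise or fall in cell number versus DMSO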). The conditions noted are these: primary human endothelial cells (HUVEC). The procedure, abridged:
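Cells (human umbilical vein endothelial, sub-confluent) receive test chemical; after 48 h they are fixed in 10% trichloroacetic acid, stained with 0.1% SRB and read at 560 nm. Activity is referenced to DMSO, fitting increases and decreases.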

Read-out in test [15]: E-selectin (Homo sapiens) (UniProt P16581)
The experiment in a line: BSK_3C_Eselectin: BioMAP Diversity Plus: 3C Assay for Eselectin Biomarker Activity (AID 2283015; active = hit-call score of the fitted dose curve at least 0.9, where 1 is the maximum; inactive = score below 0.9;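 also: cell surface E-selectin protein quantified by ELISA 24 h after dosing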). Conditions: primary human endothelial cells (HUVEC); actives raise or lower the signal. In outline: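 Endpoint derived by bidirectional fitting against DMSO vehicle; signal is ELISA-detected E-selectin from primary HUVEC at 24 h post-dosing, with parallel SRB staining (0.1% SRB, 560 nm) flagging cytotoxicity.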

Read-out in test [16]: Interleukin-1 alpha (IL1a), IL1A (gene 3552)
Nature of the test: BSK_BE3C_IL1a: BioMAP Diversity Plus: BE3C Assay for Interleukin-1 alpha (IL1a) Biomarker Activity (AID 2283016; active = hit-call score of the fitted dose curve at least 0.9, where 1 is the maximum; inactive = score below 0.9). The conditions noted are these: primary human bronchial epithelial cells; actives raise or lower the signal. In outline: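 Signal from IL-1a ELISA, taken 24 h after chemical dosing of human bronchial epithelial cells, is compared with DMSO as baseline using bidirectional curve fitting.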

Read-out in test [17]: Monocyte Chemoattractant Protein-1 (MCP1), CCL2 (gene 6347)
The experiment in a line: BSK_3C_MCP1: BioMAP Diversity Plus: 3C Assay for Monocyte Chemoattractant Protein-1 (MCP1) Biomarker Activity (AID 2283017; active = hit-call score of the fitted dose curve at least 0.9, where 1 is the maximum; inactive = score below 0.9). Conditions: primary human endothelial cells (HUVEC); actives raise or lower the signal. In outline:
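Using human vascular primary endothelium, researchers measured MCP-1 by ELISA 24 h after treatment, with DMSO serving as negative control for bidirectional fitting.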

Read-out in test [18]: Monocyte Chemoattractant Protein-1 (MCP1), CCL2 (gene 6347)
The experiment in a line: BSK_4H_MCP1: BioMAP Diversity Plus: 4H Assay for Monocyte Chemoattractant Protein-1 (MCP1) Biomarker Activity (AID 2283018; active = hit-call score of the fitted dose curve at least 0.9, where 1 is the maximum; inactive = score below 0.9). Conditions: primary human endothelial cells (HUVEC); actives raise or lower the signal. The procedure, abridged: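 Endothelial cells from umbilical vein were treated with test chemical, then after 24 h MCP-1 levels were quantified by ELISA; endpoint values came from bidirectional fitting with DMSO as baseline of activity.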

Read-out in test [19]: Human Leukocyte Antigen - DR isotype (HLADR), HLA-DRA (gene 3122)
Nature of the test: BSK_3C_HLADR: BioMAP Diversity Plus: 3C Assay for Human Leukocyte Antigen - DR isotype (HLADR) Biomarker Activity (AID 2283019; active = hit-call score of the fitted dose curve at least 0.9, where 1 is the maximum; inactive = score below 0.9;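 also: ELISA of cell-surface HLA-DR on HUVEC 24 h after dosing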). The conditions noted are these: primary human endothelial cells (HUVEC); actives raise or lower the signal. In outline:
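Compound added to primary HUVEC cultures, 24 h incubation, then HLA-DR determined by ELISA; endpoint derived by bidirectional fitting relative to DMSO negative control.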

Read-out in test [20]: Interleukin-8 (IL8), CXCL8 (gene 3576)
The experiment in a line: BSK_3C_IL8: BioMAP Diversity Plus: 3C Assay for Interleukin-8 (IL8) Biomarker Activity (AID 2283020; active = hit-call score of the fitted dose curve at least 0.9, where 1 is the maximum; inactive = score below 0.9). The conditions noted are these: primary human endothelial cells (HUVEC); actives raise or lower the signal. The procedure, abridged: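 Endothelial primary cells of human umbilical vein origin are dosed with chemical; after 24 h the IL-8 biomarker is measured by ELISA, and concentration–response is fitted in both directions versus DMSO.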

Inconclusive results are not listed. A structure can be active in one record and inactive in another. Calls of active or inactive are those of the source. The calls were made as follows, unless noted: active = hit-call score of the fitted dose curve at least 0.9, where 1 is the maximum; inconclusive = response in the unintended direction; inactive = score below 0.9.

As a reminder, the AC50 is the concentration at which the activity in the assay is half-maximal.

Chain of Peroxisome proliferator-activated receptor gamma (Homo sapiens) (P37231 whole entry, looked up, the tested form may be a part): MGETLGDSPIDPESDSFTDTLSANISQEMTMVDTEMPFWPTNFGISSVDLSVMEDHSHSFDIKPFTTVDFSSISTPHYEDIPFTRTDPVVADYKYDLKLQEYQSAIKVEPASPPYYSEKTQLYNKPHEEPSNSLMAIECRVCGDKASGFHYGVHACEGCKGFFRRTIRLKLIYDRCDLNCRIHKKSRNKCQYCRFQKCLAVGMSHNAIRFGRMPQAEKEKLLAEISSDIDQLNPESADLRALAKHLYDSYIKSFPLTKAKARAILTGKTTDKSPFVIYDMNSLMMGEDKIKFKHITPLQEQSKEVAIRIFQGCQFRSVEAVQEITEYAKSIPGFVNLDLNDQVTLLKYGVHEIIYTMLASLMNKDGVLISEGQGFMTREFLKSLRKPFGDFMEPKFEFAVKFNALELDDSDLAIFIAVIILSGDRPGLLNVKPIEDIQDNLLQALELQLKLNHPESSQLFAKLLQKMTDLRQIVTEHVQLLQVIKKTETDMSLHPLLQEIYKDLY
Chain of E-selectin (Homo sapiens) (P16581 whole entry, looked up): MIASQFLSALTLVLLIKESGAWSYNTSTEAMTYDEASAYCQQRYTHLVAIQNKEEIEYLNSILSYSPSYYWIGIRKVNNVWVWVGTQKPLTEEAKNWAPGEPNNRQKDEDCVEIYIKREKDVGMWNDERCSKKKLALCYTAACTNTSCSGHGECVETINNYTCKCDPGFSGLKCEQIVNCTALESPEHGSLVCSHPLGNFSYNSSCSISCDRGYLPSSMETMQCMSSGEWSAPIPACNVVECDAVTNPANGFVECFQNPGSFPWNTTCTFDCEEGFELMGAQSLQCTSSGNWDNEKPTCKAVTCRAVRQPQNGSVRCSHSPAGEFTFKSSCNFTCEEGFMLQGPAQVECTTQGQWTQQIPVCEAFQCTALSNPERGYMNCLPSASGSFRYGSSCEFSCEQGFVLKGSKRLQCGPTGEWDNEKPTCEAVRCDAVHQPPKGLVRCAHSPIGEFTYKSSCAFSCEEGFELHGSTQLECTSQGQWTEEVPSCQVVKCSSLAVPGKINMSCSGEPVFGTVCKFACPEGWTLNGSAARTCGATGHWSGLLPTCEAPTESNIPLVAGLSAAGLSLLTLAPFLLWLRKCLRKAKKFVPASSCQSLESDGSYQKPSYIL
Chain of Nuclear receptor subfamily 1 group I member 2 (Homo sapiens) (O75469 whole entry, looked up, the tested form may be a part): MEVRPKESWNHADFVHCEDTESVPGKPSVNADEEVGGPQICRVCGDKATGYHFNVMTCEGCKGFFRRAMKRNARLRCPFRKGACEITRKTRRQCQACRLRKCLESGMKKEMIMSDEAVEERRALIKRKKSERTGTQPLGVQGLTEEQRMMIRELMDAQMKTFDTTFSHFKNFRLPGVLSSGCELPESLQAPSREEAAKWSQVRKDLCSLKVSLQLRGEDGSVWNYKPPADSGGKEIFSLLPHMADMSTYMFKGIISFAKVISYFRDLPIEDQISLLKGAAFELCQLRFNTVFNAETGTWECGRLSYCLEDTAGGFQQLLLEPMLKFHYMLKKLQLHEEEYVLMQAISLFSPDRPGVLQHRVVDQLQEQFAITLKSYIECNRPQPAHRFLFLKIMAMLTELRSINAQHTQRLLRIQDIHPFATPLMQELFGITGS
Chain of human Peroxisome Proliferator-activated Receptor delta (PPARd), PPARD (gene 5467) (Q03181 whole entry, looked up, the tested form may be a part): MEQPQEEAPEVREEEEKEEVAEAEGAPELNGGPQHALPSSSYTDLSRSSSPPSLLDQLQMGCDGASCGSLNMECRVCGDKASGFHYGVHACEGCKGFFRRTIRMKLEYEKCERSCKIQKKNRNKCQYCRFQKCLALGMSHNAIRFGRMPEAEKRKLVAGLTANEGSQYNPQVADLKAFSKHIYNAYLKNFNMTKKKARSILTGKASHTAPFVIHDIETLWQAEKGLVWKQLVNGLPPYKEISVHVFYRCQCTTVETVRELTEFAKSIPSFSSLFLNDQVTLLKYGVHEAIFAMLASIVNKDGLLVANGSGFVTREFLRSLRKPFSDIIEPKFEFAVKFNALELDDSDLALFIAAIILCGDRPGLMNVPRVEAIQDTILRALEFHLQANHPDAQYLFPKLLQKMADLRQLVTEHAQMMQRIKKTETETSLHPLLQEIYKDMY
Chain of Retinoic acid receptor RXR-alpha (Homo sapiens) (P19793 whole entry, looked up, the tested form may be a part): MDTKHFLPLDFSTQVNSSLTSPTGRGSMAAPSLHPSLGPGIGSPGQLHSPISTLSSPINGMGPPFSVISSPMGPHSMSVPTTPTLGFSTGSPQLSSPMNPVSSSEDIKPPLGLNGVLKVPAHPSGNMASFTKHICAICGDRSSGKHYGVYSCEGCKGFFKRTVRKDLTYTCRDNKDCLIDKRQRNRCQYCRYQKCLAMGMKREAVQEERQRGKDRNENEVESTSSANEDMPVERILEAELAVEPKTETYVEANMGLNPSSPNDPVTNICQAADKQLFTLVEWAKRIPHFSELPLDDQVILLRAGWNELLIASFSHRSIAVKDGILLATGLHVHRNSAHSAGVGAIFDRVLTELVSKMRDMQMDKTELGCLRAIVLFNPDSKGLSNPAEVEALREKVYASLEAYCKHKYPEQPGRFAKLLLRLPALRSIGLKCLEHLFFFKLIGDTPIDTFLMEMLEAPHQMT
Chain of human Retinoid X Receptor beta (RXRb), RXRB (gene 6257) (P28702 whole entry, looked up, the tested form may be a part): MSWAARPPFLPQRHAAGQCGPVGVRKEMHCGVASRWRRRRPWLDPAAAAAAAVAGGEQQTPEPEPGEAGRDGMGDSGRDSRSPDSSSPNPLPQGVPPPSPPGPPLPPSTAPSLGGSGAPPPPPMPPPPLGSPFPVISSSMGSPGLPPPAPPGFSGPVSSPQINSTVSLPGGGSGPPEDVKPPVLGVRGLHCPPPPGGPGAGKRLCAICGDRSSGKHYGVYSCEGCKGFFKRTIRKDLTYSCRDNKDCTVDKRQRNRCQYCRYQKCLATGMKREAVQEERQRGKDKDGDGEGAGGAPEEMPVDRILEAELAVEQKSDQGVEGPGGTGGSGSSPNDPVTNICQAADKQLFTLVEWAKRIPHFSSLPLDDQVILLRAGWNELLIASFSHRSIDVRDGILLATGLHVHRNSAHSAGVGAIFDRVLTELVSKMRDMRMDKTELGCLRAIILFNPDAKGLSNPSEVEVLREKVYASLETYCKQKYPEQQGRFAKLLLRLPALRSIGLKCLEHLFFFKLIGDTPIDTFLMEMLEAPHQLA

As to `COCCOCCOCCOCCOCCO`, the outcome in test [1], in test [2], in test [3] and in [4] was inactive.

On to `CCC(O)CO` (stereo not given), for which the compound was called inactive in test [1], in [2], in test [5], in test [6], in [7] and in test [8].

Take `CCCCOCCOCCOCCOCCO`: the compound was called inactive in [1], in test [2], in [3], in test [4] and in [8].

`C=CC(=O)OCCOCCOCC`: the compound was called inactive in [1], in [9], in [10], in [12], in [3] and in test [4]. For the same compound, the result in test [8] was inactive. For the same compound, the figures for the AC50 in test [11] and in [5] were 17 µM (active) and 40 µM (active), respectively.

For the compound `CC(C)(C)C(=O)c1ccccc1`, the result in test [1], in [2], in test [5], in [3], in [4] and in test [7] was inactive. Also, the outcome in [8] was inactive.

In the case of `CCc1c(C)cc(N)c(CC)c1N`, the compound was classed as inactive in test [1], in [13], in [14], in [11], in test [4] and in [6]. Besides, the outcome in test [7], in [8], in test [15], in test [16], in test [17] and in test [18] was inactive. Further, the result in test [19] and in test [20] was inactive. Also, in test [5], the AC50 is 100 µM (active).

On to `CCO[Si](CCCS)(OCC)OCC`, for which the compound was called inactive in test [1], in [2], in test [5], in test [3], in [4] and in [6]. The compound was classed as inactive in test [8].

`C=CCOC(=O)CCC1CCCCC1`: the result in test [1], in [13], in test [14], in [11], in test [5] and in test [6] was inactive. The call in test [8], in test [15], in [16], in test [17], in test [18] and in test [19] was inactive. The result in test [20] was inactive. For the same compound, the half-maximal activity concentration (AC50) in test [14] was 31.6 µM (active).

Regarding `C=COCCOCCOCCOC=C`, the compound was called inactive in test [1], in test [2], in test [5], in [6] and in [8].

For the compound `O=S(=O)(O)c1ccc(O)c2ncccc12`, the result in [1], in test [2], in test [5], in test [3], in [4] and in test [6] was inactive. In addition, the call in test [7] and in [8] was inactive.

As for `C=C[C@@H](C)CCC=C(C)C`, the compound was classed as inactive in [1], in test [2], in [5], in test [3], in test [4] and in test [8].

`NCCCN1CCOCC1`: the outcome in test [1], in test [2], in [7] and in test [8] was inactive.

In the case of `OC1OC[C@@H](O)[C@H](O)[C@H]1O` (stereo not given in full), the compound was classed as inactive in test [1], in test [13], in test [14], in [11], in [3] and in [4]. Besides, the result in test [6], in test [7], in [15], in test [16], in test [17] and in [18] was inactive. The outcome in test [19] and in [20] was inactive. The AC50 in [20] was 5.39 µM (active).
